What all share (test): DAPPL (digital affinity profiling via proximity ligation, sequencing); 10 mM Tris-HCl pH 7.5, 50 mM NaCl, 1 mM DTT, 4% glycerol, room temperature, 30 min; GST-TFs on glutathione beads, 16-mer random dsDNA library, 0.1% formaldehyde crosslink after washing; high values mean tight binding
Conditions in all cases: protein: recombinant; tags: N-terminal GST; dsDNA, one strand shown

Test [1] has as its target T1, FLI1 (Homo sapiens, UniProt Q01543 1-452).
T1 sequence: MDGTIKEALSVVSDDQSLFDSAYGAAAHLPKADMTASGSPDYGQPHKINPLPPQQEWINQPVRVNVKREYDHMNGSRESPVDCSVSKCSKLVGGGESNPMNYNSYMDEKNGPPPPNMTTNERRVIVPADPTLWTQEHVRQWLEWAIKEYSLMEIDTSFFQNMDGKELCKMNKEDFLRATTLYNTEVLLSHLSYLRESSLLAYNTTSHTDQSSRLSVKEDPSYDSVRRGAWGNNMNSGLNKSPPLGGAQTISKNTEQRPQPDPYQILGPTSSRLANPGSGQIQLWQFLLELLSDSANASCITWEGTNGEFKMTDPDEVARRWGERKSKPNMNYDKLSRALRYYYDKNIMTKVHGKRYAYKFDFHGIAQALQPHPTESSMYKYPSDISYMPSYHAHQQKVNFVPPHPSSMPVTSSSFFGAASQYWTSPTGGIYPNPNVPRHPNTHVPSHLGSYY
A digest of the protocol:
(§1)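 Beads coated with glutathione captured GST-fused human transcription factors that had been expressed in yeast, and the factors were then given DNA barcodes and pooled with a tag-only sample. The pools were incubated with 200 nmole of a random double-stranded 16-mer DNA library in Tris/NaCl/DTT/glycerol buffer for 30 min at room temperature, washed, crosslinked with 0.1% formaldehyde and proximity-ligated with BsaI/T4 ligase at 37 °C for 1 h. PCR amplification and Illumina NextSeq500 sequencing came last. Binding signal is each hexamer's read frequency for a factor divided by its frequency for the tag-only sample.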

Test [2] deals with T2, ELK1 (Homo sapiens, UniProt P19419 1-428).
T2 sequence: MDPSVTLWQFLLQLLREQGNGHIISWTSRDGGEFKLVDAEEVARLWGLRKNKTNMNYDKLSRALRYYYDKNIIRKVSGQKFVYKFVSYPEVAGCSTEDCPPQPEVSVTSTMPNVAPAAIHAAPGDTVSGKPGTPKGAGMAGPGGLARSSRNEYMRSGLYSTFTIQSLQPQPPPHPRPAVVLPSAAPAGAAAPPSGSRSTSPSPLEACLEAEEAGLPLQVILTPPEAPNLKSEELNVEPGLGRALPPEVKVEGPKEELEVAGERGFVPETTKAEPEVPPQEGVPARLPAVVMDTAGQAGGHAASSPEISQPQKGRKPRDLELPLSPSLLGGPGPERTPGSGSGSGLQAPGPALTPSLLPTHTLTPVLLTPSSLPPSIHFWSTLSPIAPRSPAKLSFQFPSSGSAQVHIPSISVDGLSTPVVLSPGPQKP
In outline: as §1

The target of test [3] is T3, GABPA (Homo sapiens, UniProt Q06546 1-454).
T3 sequence: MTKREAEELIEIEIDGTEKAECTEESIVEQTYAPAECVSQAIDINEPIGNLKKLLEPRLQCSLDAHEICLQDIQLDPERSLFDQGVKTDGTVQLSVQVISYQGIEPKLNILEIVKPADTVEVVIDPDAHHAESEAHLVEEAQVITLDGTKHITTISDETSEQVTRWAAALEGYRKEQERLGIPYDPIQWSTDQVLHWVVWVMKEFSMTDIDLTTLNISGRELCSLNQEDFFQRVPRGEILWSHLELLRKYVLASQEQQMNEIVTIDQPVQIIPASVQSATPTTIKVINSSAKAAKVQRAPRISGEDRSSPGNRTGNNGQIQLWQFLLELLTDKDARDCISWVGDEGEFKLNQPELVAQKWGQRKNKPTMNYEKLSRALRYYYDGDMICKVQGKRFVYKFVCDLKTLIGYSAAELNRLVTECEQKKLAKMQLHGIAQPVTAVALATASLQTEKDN
In outline:
as §1

Test [4] addresses T4, ERG (Homo sapiens, UniProt P11308 1-479).
T4 sequence: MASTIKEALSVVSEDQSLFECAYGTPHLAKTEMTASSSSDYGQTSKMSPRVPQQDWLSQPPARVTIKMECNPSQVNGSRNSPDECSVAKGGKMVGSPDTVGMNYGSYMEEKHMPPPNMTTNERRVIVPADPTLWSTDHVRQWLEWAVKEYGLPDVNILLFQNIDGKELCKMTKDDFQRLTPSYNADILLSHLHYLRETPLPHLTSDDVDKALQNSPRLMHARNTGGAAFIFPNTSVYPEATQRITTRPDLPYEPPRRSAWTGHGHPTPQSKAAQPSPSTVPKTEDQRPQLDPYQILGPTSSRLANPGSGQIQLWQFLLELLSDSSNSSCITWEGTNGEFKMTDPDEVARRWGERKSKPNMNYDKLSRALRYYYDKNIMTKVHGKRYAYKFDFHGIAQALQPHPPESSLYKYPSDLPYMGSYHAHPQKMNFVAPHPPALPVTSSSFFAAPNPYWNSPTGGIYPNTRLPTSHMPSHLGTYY
A digest of the protocol:
as §1

Test [5] deals with ELF1 (Homo sapiens, UniProt P32519 1-619). In outline: as §1
Test [6] has as its target T5, EHF (Homo sapiens, UniProt Q9NZC4 1-300).
T5 sequence: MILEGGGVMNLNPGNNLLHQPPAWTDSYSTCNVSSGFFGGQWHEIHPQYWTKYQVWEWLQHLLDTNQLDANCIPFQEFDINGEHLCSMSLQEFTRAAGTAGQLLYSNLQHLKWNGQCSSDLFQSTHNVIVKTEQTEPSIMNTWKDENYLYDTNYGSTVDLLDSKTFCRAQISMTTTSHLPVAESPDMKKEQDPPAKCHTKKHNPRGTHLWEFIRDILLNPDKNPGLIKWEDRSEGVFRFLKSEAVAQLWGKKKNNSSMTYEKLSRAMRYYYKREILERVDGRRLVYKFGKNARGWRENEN
A digest of the protocol:
as §1

The target in test [7] is SPI1 (Homo sapiens, UniProt P17947 1-270). In outline: as §1
In test [8] the target is SPIB (Homo sapiens, UniProt Q01892 1-262). A digest of the protocol:
as §1

The target of test [9] is T6, FEV (Homo sapiens, UniProt Q99581 1-238).
T6 sequence: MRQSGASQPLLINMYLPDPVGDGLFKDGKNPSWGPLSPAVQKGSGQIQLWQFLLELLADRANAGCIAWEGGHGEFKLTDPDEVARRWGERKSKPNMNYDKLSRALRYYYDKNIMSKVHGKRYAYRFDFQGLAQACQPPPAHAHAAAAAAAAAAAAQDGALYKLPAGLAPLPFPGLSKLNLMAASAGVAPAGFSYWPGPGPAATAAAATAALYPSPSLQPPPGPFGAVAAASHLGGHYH
In outline: as §1

The target in test [10] is ETV5 (Homo sapiens, UniProt P41161 1-510). In outline: as §1
Test [11] concerns the target T7, SPIC (Homo sapiens, UniProt Q8N5J4 1-248).
T7 sequence: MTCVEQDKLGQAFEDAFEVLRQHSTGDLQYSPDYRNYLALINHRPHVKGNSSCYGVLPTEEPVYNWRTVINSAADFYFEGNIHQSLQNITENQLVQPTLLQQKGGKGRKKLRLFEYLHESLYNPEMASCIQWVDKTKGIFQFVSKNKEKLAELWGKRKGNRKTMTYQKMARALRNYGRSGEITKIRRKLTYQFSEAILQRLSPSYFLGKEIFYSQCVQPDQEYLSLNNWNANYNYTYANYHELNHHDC
In outline: as §1

Test [12] concerns the target ELF4 (Homo sapiens, UniProt Q99607 1-663). In outline: as §1
In test [13] the target is ETV1 (Homo sapiens, UniProt P50549 1-477). A digest of the protocol:
as §1

Test [14] concerns the target T8, ERF (Homo sapiens, UniProt P50548 1-548).
T8 sequence: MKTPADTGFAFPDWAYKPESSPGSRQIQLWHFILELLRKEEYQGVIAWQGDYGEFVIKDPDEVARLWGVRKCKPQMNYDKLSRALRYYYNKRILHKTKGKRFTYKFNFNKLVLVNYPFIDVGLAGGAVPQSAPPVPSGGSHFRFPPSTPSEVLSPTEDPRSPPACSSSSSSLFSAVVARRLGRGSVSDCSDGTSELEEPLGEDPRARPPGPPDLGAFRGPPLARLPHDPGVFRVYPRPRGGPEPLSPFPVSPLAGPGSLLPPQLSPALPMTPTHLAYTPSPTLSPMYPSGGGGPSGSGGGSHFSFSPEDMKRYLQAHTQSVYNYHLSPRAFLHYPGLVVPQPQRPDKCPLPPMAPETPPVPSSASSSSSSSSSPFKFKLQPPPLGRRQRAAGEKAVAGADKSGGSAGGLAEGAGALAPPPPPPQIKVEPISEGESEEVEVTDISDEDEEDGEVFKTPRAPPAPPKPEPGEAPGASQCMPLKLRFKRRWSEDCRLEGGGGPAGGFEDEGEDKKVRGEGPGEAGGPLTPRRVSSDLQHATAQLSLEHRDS
In outline: as §1

The target in test [15] is T9, ETV3L (Homo sapiens, UniProt Q6ZN32 1-361).
T9 sequence: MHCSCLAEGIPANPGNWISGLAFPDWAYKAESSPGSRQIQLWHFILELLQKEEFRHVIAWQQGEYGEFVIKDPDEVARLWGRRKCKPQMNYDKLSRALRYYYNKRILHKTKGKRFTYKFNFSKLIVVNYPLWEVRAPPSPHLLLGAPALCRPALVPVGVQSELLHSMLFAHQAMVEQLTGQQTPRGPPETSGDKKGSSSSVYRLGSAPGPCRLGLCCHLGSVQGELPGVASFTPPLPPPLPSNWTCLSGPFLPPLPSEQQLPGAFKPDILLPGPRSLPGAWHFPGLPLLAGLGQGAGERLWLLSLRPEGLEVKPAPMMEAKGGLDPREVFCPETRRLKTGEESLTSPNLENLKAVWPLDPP
In outline:
as §1

The target of test [16] is T10, ETS2 (Homo sapiens, UniProt P15036 1-469).
T10 sequence: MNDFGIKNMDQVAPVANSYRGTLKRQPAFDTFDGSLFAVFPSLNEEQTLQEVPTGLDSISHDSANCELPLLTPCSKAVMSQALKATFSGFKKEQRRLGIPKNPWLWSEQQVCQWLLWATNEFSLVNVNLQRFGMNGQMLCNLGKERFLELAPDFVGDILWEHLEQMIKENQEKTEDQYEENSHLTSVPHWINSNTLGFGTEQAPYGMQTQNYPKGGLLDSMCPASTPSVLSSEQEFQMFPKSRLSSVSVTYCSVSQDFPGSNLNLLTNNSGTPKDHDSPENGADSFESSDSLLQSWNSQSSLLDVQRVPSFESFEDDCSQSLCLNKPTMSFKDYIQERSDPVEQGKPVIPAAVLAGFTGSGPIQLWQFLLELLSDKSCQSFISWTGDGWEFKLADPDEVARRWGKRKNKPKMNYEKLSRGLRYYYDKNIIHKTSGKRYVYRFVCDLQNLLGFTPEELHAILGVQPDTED
In outline: as §1

In test [17] the target is T11, ELF5 (Homo sapiens, UniProt Q9UKW6-2 1-255).
T11 sequence: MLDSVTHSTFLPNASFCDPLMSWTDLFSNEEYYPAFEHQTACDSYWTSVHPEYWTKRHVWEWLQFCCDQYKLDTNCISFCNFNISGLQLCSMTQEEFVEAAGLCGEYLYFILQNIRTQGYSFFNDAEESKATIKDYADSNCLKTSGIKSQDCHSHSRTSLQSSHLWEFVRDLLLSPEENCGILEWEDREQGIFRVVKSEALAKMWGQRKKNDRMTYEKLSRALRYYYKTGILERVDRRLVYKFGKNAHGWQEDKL
A digest of the protocol:
as §1

The target of test [18] is ETV6 (Homo sapiens, UniProt P41212 1-452). A digest of the protocol: as §1
ETV6, sequence (P41212 whole entry): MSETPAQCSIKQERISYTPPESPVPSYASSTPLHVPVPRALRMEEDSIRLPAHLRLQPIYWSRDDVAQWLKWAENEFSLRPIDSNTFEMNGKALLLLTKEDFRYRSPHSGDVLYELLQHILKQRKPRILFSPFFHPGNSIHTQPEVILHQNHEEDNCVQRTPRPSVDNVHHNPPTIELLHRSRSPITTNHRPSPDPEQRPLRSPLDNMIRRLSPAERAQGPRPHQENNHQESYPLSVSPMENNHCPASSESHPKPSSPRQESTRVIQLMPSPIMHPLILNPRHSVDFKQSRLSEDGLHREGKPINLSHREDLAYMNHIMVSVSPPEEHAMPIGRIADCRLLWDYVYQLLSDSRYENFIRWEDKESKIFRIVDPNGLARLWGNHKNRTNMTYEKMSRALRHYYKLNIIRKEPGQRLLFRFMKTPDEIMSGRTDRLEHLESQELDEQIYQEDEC

ELF4, sequence (Q99607 whole entry): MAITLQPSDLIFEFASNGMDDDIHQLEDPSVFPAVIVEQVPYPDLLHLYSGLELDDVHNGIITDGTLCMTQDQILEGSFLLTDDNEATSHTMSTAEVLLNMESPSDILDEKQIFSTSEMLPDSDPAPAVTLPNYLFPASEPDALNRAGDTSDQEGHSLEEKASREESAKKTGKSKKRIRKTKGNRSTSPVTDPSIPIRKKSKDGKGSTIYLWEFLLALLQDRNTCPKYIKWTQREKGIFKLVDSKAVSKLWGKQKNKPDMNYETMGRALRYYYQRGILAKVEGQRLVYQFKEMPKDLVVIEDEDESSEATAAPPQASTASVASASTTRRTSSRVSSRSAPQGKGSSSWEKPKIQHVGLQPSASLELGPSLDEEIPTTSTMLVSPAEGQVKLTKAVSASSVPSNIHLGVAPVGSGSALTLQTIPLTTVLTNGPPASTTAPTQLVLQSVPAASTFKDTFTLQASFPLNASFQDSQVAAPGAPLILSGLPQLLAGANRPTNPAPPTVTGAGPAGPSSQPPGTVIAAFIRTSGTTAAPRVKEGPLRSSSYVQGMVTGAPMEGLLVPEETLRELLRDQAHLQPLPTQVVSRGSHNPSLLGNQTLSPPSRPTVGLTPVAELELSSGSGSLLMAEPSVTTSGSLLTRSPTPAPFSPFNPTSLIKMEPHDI
ETV5, sequence (P41161 whole entry): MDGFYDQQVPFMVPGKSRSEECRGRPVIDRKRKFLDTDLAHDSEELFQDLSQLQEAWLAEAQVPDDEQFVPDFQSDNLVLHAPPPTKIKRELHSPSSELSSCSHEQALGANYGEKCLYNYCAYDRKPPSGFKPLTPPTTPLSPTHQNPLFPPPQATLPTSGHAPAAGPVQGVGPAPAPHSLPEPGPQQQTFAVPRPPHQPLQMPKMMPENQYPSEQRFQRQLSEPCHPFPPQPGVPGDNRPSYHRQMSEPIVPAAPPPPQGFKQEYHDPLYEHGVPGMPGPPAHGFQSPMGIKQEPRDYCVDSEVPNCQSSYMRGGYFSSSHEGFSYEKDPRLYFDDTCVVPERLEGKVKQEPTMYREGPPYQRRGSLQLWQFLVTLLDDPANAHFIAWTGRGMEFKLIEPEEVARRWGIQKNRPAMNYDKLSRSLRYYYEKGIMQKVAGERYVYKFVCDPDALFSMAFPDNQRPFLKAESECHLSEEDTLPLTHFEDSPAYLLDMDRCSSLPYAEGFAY
ELF1, sequence (P32519 whole entry): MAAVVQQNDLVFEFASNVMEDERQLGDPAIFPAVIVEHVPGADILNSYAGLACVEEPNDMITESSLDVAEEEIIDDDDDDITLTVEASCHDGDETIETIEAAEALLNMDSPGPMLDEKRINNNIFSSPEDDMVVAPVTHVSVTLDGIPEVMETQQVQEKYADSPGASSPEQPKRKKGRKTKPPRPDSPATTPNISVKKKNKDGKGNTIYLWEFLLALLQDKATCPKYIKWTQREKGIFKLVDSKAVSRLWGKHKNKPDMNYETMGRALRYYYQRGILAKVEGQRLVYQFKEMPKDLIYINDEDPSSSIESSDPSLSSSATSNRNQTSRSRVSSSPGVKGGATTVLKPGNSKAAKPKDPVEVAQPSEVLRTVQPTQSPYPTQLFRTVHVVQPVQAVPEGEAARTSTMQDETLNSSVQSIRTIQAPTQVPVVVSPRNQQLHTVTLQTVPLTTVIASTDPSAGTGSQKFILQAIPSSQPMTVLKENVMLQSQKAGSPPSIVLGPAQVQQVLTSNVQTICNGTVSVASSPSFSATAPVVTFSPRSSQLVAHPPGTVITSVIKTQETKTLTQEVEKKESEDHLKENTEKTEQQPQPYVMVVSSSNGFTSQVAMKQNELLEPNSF
ETV1, sequence (P50549 whole entry): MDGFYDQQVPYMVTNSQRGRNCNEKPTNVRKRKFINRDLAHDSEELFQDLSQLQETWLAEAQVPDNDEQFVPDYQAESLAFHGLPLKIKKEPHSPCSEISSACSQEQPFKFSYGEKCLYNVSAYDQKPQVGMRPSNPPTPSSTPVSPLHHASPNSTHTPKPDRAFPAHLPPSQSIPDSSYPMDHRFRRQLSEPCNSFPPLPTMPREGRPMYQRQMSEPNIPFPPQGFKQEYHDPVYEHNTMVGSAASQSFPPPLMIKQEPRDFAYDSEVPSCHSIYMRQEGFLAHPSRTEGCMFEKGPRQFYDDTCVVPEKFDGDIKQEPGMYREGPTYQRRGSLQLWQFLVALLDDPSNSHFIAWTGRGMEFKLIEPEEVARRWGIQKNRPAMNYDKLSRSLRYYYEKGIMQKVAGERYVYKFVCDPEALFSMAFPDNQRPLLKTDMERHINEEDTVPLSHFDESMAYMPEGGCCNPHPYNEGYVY
SPIB, sequence (Q01892 whole entry): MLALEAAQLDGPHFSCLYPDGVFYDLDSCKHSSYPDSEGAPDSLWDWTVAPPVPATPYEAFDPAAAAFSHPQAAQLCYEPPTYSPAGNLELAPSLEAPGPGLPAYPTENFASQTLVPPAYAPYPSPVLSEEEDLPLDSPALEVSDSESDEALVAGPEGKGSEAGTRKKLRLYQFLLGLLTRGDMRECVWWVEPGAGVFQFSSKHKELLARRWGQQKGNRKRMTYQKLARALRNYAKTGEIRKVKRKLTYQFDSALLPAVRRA

Turning to AGTATG, the binding signal in [1] was 1.05 fold enrichment (6-mer frequency, TF over GST control); in test [2], 1.01 fold enrichment (6-mer frequency, TF over GST control); in test [3], 1.03 fold enrichment (6-mer frequency, TF over GST control); in [4], 1 fold enrichment (6-mer frequency, TF over GST control); in [5] it was 1.04 fold enrichment (6-mer frequency, TF over GST control); in test [6] it was 1.11 fold enrichment (6-mer frequency, TF over GST control). Also, the binding signal in test [7] is 1.08 fold enrichment (6-mer frequency, TF over GST control); in test [8], 1.11 fold enrichment (6-mer frequency, TF over GST control); in test [9], 1.02 fold enrichment (6-mer frequency, TF over GST control); in test [10], 1.02 fold enrichment (6-mer frequency, TF over GST control); in [11] it was 1.04 fold enrichment (6-mer frequency, TF over GST control); in test [12] it was 1.04 fold enrichment (6-mer frequency, TF over GST control). Moreover, the binding signal is 1.02 fold enrichment (6-mer frequency, TF over GST control) in test [13]; 1.02 fold enrichment (6-mer frequency, TF over GST control) in [14]; 1.13 fold enrichment (6-mer frequency, TF over GST control) in test [15]; 1.09 fold enrichment (6-mer frequency, TF over GST control) in test [16]; 1.06 fold enrichment (6-mer frequency, TF over GST control) in test [17]; 1 fold enrichment (6-mer frequency, TF over GST control) in test [18].

Values taken from paper PMC7862700, “An all-to-all approach to the identification of sequence-specific readers for epigenetic DNA modifications on cytosine”.
